# Assay outcomes (PubChem)
# S2 tox = reduces viability in counter-screen for ATXN expression inhibitors; S2 cells (HEK-293 line with an ATXN2-luciferase reporter) viability, CellTiter-Fluor protease fluorescence, 24 h; Potency, µM (highest dose often 56.7 µM), hits mostly cytotoxic; hit rate 0.49% among 400,000; note: nearly all actives have a fitted effect of over 40% in size
# HepG2 tox = HepG2 cytotoxicity, counter-screen for TGF-b inhibitors; HepG2 CAGA-GFP viability, ATP luminescence, 18 h; hit rate 0.76% among 410,000; Potency, µM (top dose mostly 46.1 µM), most hits filed as cytotoxic
#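 CellTiter-Glo luminescence gave cytotoxicity after 18 hours at 37 degrees C. The cells were HepG2 CAGA-GFP in 1% FBS DMEM, stimulated with 500 pg/mL TGF-beta after compound addition. %Activity was normalised to no-cell wells (complete cell-killing) and DMSO (no toxicity), and curves were fitted and classified.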
# ATXN2 expr inh = inhibitors of ATXN2 expression. hit rate 0.72% among 360,000. HEK-293 ATXN2-luciferase reporter, luminescence, 24 h. AID 1745845. Potency, µM (series often up to 57 µM), usual class: inhibitors; note: nearly all actives have a fitted effect of over 55% in size
#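 ATXN2-luciferase reporter cells (luciferase flanked by upstream and downstream ATXN2 gene portions) were treated 24 h at 37 °C with compounds at up to 57 uM. SteadyGlo luminescence gave expression; GF-AFC fluorescence gave viability.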
# IL-1B inflam inh = inhibitors of inflammasome signaling (IL-1 beta secretion). THP-1 LPS/ATP IL-1B secretion, AlphaLISA, 16 h; stronger effect = lower value. activity change, % at 57.5 µM. hit rate 4.7% among 360,000; in the data active = activity change below about -50%; inconclusive = mostly about -30% to -49%
#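 THP-1 cells pretreated 1 hr with compounds (up to 57.5 uM final), then stimulated with LPS (250 ng/mL final) plus ATP (1.25 mM final); secreted IL-1B measured by AlphaLISA after 16 hr, decreased signal indicating inhibition.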
# TGFb SMAD3 inh = inhibitors of TGF-b signaling; hit rate 1.2% among 410,000; HepG2 CAGA-GFP TGF-b/SMAD3 reporter, GFP fluorescence, 18 h; TGF-beta stimulated, 500 pg/mL final; Potency, µM (doses to about 46.1 µM), hits mostly inhibitors; note: nearly all actives have a fitted effect of over 65% in size
#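 Smad-responsive CAGA-GFP expression was quantified in HEPG2 cells exposed to compounds and 500 pg/mL final TGF-beta for 18 h at 37 degrees C; unstimulated wells defined full inhibition.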
# Numbers stand for hits; - = inactive; ? = inconclusive; . = no result given; [ ] = remark or other dose. Shown are actives, neighbours in structure and some others; about 5.7% of the full set was active somewhere. Unless noted, calls come from the whole dose curve; as a rule, active = well fitted curve in the direction sought with a large enough effect; inconclusive = small, poorly fitted or top-dose-only effect, or another doubt; inactive = no such curve, though single readings can be large; an effect the other way counts as inactive or inconclusive.
SMILES,S2 tox,HepG2 tox,ATXN2 expr inh,IL-1B inflam inh,TGFb SMAD3 inh
O=C(C[n+]1cccc(Br)c1)c1ccc2c(c1)CCCC2,.,-,.,.,-
CCCCN(CC)CCCNC(=O)C1CCN(c2nc3ccc(CC)cc3s2)CC1,.,-,.,.,.
Cc1cc(C)cc(NC(=O)C2CCCN(S(=O)(=O)c3cccc4nsnc34)C2)c1 (centres undefined),-,-,-,.,-
CNC(=O)c1nnsc1S(=O)c1ccc(Cl)cc1 (centres undefined),?,-,-[11.3 µM],-105,?
CC(C)c1ccc(Cn2cnc3c(cnn3C(C)(C)C)c2=O)cc1,.,-,.,.,-
CCNC(=S)Nc1ccc(Cl)c([N+](=O)[O-])c1,-,-,-,-88.9,-
COc1ccccc1NC(=O)c1ccc(NC(=O)C2COc3ccccc3O2)cc1 (centres undefined),-,-,-,-55,-
Cc1ncc2c(c1CNC(=O)c1ccc3c(c1)OCO3)CCN(C(=O)/C=C/c1ccccc1Cl)C2,-,.,.,.,.
Cc1cnc(SCC2CCCO2)nc1C1CCCN(Cc2cc3c(cc2Cl)OCO3)C1 (centres undefined),-,.,.,.,.
Cc1ccc(-c2onc(C)c2C)cc1S(=O)(=O)Nc1ccc(Cl)cn1,.,-,.,.,-
Cc1cc(SCC(=O)Nc2ccc(Cl)cc2)nc2ccccc12,-,-,-,.,-
Cc1ccc2c(=O)cc(C(=O)Nc3c(C(=O)c4ccc(F)cc4)oc4ccccc34)oc2c1C,-,-,-,.,-
S=C(NC1CCCCC1)N1CCN(C2CCCCC2)CC1,-,18µM,-,-,?
Cc1cc(NC(=O)CN2C(=O)/C(=C/c3ccccc3F)SC2=S)no1,-,-,-,-,-
COc1ccc(C)cc1NC(=O)c1ccc2c(c1)nnn2C1CCCC1,-,-,-,.,?
CCCN(CC(=O)Nc1ccccc1C)C(=O)c1ccc(=O)n(Cc2ccccc2)n1,-,-,-,-87,-
O=[N+]([O-])c1ccc(-c2nc(C(Cl)Cl)c3ccccc3n2)cc1,?,-,4µM,-,-
CC(=O)c1ccc(NC(=O)Nc2ccc(S(=O)(=O)N3CCCC3)cc2)cc1,?,-,-,-108,-
CCOC(=O)c1ccccc1NC(=O)Cn1nnc2sc3c(c2c1=O)CCCC3,-,-,-,.,-
Cc1ccc(C(=O)c2cc(C)sc2NC(=O)CN2CCN(C(=O)c3ccco3)CC2)cc1,-,-,-,-68.7,-
CN(C)/C=C/C(=O)c1ccc2noc(-c3ccccc3)c2c1,-,-,-,-52,-
Oc1c(C(c2ccccc2)N2CCN(c3cccc(Cl)c3)CC2)sc2nc(-c3ccco3)nn12 (centres undefined),.,-,.,.,?
Cc1nc(C)c(C(=O)N2CCCC(C(=O)c3ccc4ccccc4c3)C2)s1 (centres undefined),.,-,-,-,-
O=C(Nc1ccc2c(c1)OCCO2)c1cc2ccccc2o1,-,-,-[11.3 µM],-68,-
Cc1ccccc1NC(=O)/C(C#N)=C/c1ccc(Cl)cc1Cl,-,-,-,.,-
SMILES,S2 tox,HepG2 tox,ATXN2 expr inh,IL-1B inflam inh,TGFb SMAD3 inh
COc1ccc(C)cc1NC(=O)C(Sc1nnc(-c2ccncc2)n1-c1ccc(Cl)cc1)c1ccccc1 (centres undefined),-,-,?,-59,?
CCOC(=O)c1c(C)n(C)c2ccc(OCC(O)CN3CCC(C)CC3)cc12 (centres undefined),-,-,-,?,-
Clc1cccc(Cc2c(-c3ccccc3)nc3ccc(Cl)cn23)c1,?,-,-,-,?
CCN1CCN(c2ccc(S(=O)(=O)N3CCCCC3)cc2NC(=O)/C=C/c2ccc(OC)c(OC)c2)CC1,?,-,-,-,-
Nc1c(C(=O)Nc2ccc3c(c2)OCCO3)nnn1Cc1cccc(Br)c1,?,-,-,-51,-
c1ccc(CN2C3=NCCCN3c3ccccc32)cc1,-,-,-,-,-
COc1ccc(OC)c(NC(=O)CSc2nnnn2-c2ccc3c(c2)OCO3)c1,-,-,8.9µM,-,-
C=CCOC(=O)C1=C(C)NC(SCC(=O)N(CC)CC)=C(C#N)C1c1ccco1 (centres undefined),-,-,-,-,-
CC(=O)c1ccc(NC(=O)c2cc3c(=O)oc4ccc(C)cc4c3s2)cc1,-,-,-,.,-
CCOc1ccc2nc(N3CCCC(C(=O)Nc4ccc(OC)cc4)C3)sc2c1 (centres undefined),.,-,.,.,-
CCc1ccc(CNC(=O)c2ccc3c(c2)nc2n3CCOC2)cc1,.,-,.,.,-
CCOc1ccccc1NC(=O)Cn1c(=O)n(Cc2nc(C)no2)c(=O)c2ccccc21,.,-,.,.,-
Cc1ccc(N(Cc2cccs2)C(=O)C(C)Oc2ccc(Cl)c(C)c2)cc1 (centres undefined),.,-,.,.,?
Brc1ccc(C=C2C=c3ccccc3=C2)cc1,.,-,.,.,-
O=C(NCCNc1ccc([N+](=O)[O-])cc1C(F)(F)F)c1ccc(F)cc1,-,-,-,-,-
CCOC(=O)c1ccc(NC(=O)COCc2cc(-c3ccc4c(c3)OCO4)on2)cc1,.,-,.,.,-
CCN(CC)CCCN(C(=O)c1ccc(F)cc1)c1nc(-c2ccc(OC)cc2)cs1,?,-,-,-93,?
N#C/C(=C\c1coc2ccc(O)cc2c1=O)C(=O)Nc1nc2ccccc2s1,?,11.2µM,.,-,?
CC1(c2ccc(Cl)c(Cl)c2)NC(=S)N2C1NC(=S)N2c1ccccc1 (centres undefined),?,-,-,-72.8,-
O=C(COc1ccc(Cl)cc1)NCCc1csc(-c2cccc(F)c2)n1,-,-,-,.,?
Cc1ccc(Nc2nnc(-c3ccc(C)c(S(N)(=O)=O)c3)c3ccccc23)cc1,-,-,-,.,10µM
CCOC(=O)c1cc(-c2ccc(F)cc2)n(CCC(=O)Nc2nc3ccc(OC)cc3s2)c1C,.,-,.,.,?
CCc1ccc(CN(C)CC(O)COc2cccc3ccccc23)cc1 (centres undefined),-,-,?,-99.1,?
CNC(=O)[C@]1(C(F)(F)F)C[C@H](CCC2CCCCC2)CCCO1,.,-,.,.,?
COc1ccc(C(=O)/C=C/c2cccs2)c(OC(=O)c2cccc([N+](=O)[O-])c2)c1,?,-,-,-69,-
SMILES,S2 tox,HepG2 tox,ATXN2 expr inh,IL-1B inflam inh,TGFb SMAD3 inh
O=C1C(=O)c2c(C(=O)c3ccccc3)coc2-c2ccccc21,.,13µM,?,?,8.9µM
COC(=O)c1cc(NC(=O)c2ccc3c(c2)N(Cc2cccc(Cl)c2)C(=O)c2ccccc2S3=O)cc(C(=O)OC)c1 (centres undefined),-,-,-,.,-
C/C=C/C(=O)Nc1nnc(C2CCCCC2)s1,-,-,-[11.3 µM],-88,-
COc1cc(/C=N/Nc2nc(-c3ccc(S(=O)(=O)N(C)C)cc3)cs2)ccc1O,.,-,.,-91,?
Cc1cccc(COC[C@H](CC(C)C)N2CCN(C(=O)c3ccc(C(C)(C)C)cc3)CCC2=O)c1,.,.,?,-70,.
O=C(NC1CCN(Cc2ccccc2)CC1)c1cn(-c2ccccc2)nc1-c1cccnc1,-,-,-,-90.6,-
